In the supplement of paper PMC3334620:
Whole data set: some 33,000 sequences, median “E-score (-0.5 to 0.5)” near -0.021, cut for the highest 2% near 0.32. Many of the other results were omitted from the sample, so the highest values are more common in it than they were.

Biological target: T1, Zap1 (UniProt P47043)
T1 sequence: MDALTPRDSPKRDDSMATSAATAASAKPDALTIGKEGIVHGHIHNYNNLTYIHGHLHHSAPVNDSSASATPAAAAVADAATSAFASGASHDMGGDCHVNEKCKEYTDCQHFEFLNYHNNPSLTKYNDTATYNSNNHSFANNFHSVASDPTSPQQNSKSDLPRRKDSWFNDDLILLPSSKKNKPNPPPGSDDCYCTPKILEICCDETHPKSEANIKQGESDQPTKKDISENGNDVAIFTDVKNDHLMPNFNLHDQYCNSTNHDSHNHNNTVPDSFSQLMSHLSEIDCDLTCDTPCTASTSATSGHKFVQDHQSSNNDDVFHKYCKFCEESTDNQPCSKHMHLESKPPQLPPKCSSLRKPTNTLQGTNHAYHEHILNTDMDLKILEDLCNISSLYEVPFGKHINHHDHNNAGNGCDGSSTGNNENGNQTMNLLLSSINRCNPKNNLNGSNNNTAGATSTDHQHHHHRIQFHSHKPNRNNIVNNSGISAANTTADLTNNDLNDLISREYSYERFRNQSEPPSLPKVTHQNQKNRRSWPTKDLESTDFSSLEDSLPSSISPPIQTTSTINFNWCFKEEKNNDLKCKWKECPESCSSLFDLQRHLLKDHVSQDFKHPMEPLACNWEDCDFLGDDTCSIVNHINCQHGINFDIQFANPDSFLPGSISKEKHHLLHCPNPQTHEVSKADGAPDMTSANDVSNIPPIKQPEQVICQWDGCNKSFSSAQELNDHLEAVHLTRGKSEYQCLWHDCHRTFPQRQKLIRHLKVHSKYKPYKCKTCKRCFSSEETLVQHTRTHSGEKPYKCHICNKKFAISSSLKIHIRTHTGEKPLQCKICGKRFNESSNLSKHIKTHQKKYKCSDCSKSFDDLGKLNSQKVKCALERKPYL
Experiment: PBM E-score (8-mer binding enrichment) (E-score (-0.5 to 0.5)); higher = stronger / more preferred TF binding
Conditions: protein concentration: 200 nM; construct: GST-full length
Experimental: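 Universal 'all 10-mer' protein binding microarrays (Agilent AMADID 015681) probed with GST-tagged S. cerevisiae TFs (full-length or DBD) made by in vitro transcription/translation (PURExpress), about 100-200 nM. Bound TF was detected with fluorescent anti-GST. Each ungapped 8-mer (which stands for itself and its reverse complement) is scored by the PBM enrichment score (E-score), a modified Wilcoxon-Mann-Whitney statistic from -0.5 to +0.5, computed with the Universal PBM Analysis Suite. Scale: above 0.35 generally sequence-specific binding.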

Sequence	PBM E-score
CAAGGTAC	0.357
ATCTAACC	0.226
AAAGGGGG	-0.385
CCGGTTTC	0.0368
AAGGGCGC	0.0237
CCCTGCGA	0.0758
CAGTACTG	-0.118
GGCAACCC	0.358
AACACAGT	-0.00444
GGCGGTTA	0.324
ATCGTGCG	0.158
CCTGGCCC	-0.0746
CAAGGTCG	0.263
ATGGTTGG	-0.0414
AGACTGAC	-0.202
ACCCTCCG	0.228
ACGTGTAT	-0.152
CCCCTAGC	-0.167
CCAACAGG	0.0645
ACCTAACC	0.269
CGGTTATC	0.424
AAGGGTGG	0.19
AACGCTGG	-0.174
ATAGGTGA	0.0727
GGGGGTCA	-0.132

Sequence	PBM E-score
ATCTGCTG	-0.184
CCCCTGTA	0.02
GCCCTAAC	0.111
AAAAACTT	0.0552
GCGGTTCC	0.217
CGGGTCAC	0.374
CTAGACTC	-0.231
AGGATTAA	-0.0423
CACCTATA	0.0311
ATCCTTTG	0.161
AGCTGAGC	-0.185
CTAGGGTA	0.411
AAACTTCA	0.00932
GCCGGTTA	0.33
AACCTTAT	0.312
GGTTATAA	0.471
CCCCTACA	-0.0402
GAGCACGA	-0.0755
ACGGTGAC	-0.0408
CGGTGACA	0.193
AAAGGGTA	0.415
TGGGTACA	0.174
CTCAACCA	0.00637
GGGTTTAC	0.316
GTATCCAA	0.0926

Sequence	PBM E-score
ACCATTAA	0.348
CGGAATCA	-0.0619
AGGGGGTG	-0.204
AATACCCA	0.158
ACTGGCTA	-0.0583
CCTATAGG	0.346
AACCTCCT	0.158
ATGGTAAT	0.239
ACCCCCTA	-0.354
CCCCTATA	-0.102
GTATAGCA	-0.104
AGTAAAGG	0.132
TAGCCAGA	-0.00683
GGGGTAAA	0.269
AGGTCAGA	0.149
GGTCCTCA	0.0332
CAGGGTAA	0.354
ACCCCTAG	0.341
CGGTACCG	0.38
CTGTTAAA	0.0123
TCACCAGA	0.015
TCCCTAGA	-0.0192
CAGGTTCC	0.0995
ATGGTAAC	0.392
CGTGGTTC	0.185

Sequence	PBM E-score
AAGTTATC	0.0532
GACAAAGC	-0.143
AAGTACCG	0.134
CATAGTGC	-0.16
CAGGTAAC	0.254
GTCTGGTA	0.146
CACAGAGA	-0.0512
ACCTCAAA	0.326
ATGCAGTG	-0.0561
GGGAAAAC	-0.241
ACCTTTAC	0.307
AACGCATT	0.0284
AGGTGCAA	0.0924
GGGGTATA	0.182
ACCCTGAT	0.344
GATGACCC	0.403
GAAGGTAA	0.319
ACCTGCCG	-0.0789
ACCTCGCG	0.109
CCACAAAG	0.34
GAGGTTAA	0.429
CACCCTAG	0.353
AAATGGCT	0.00044
AACCCGAT	0.31
AGAACCCC	0.294

Sequence	PBM E-score
AAACCCAT	0.253
ACGTCGCA	-0.0322
GAAACTCC	-0.206
CCGCCCGG	0.0274
CGGTCACC	0.276
ACCCTTGG	0.365
CAGCCCAA	-0.0128
ACAAAAGC	-0.0458
GGTCATAA	0.379
GACTTAGC	-0.317
CACTTTAC	0.0657
GCCCTTTA	-0.0495
CGTAGTTC	-0.125
GGTAGTTA	0.339
CTCCTTTC	-0.0488
CCTCCCAG	-0.291
CGCCCTAA	-0.126
CAGTTATC	0.0632
CTTATAAC	0.302
AGCTTGGG	-0.06
CACCACTA	0.22
GACCTTAC	0.13
CCGGACCG	-0.129
ACGGTACT	0.0886
GTTAGGAA	0.168

Sequence	PBM E-score
ACTATAGT	0.197
AAGACCCG	0.0601
CACCTTAC	0.148
ACAAACCC	0.0973
GTGAGCGA	0.1
CCCTTCAG	0.122
ACAACCCA	0.286
AGTCTTAG	-0.182
AGGGTGAC	0.415
ACAACCTA	0.232
AACCAAGT	0.271
AAGGTTGG	0.281
AGACAATA	0.0476
AAGGTTCA	0.054
CGGGTTTC	0.289
GGCACGTA	-0.273
GGACCTCC	-0.134
GAGTCTTA	-0.368
CCTTGTTA	0.12
GCGCTGTA	-0.043
CTCGATCC	-0.0316
ATGGCCAC	0.185
AGAAACTA	-0.0549
ACCTATAA	0.188
GCGGGTTA	0.366

Sequence	PBM E-score
AGCTCTTG	-0.246
AAGGTTGC	0.343
CACCAAGA	0.0172
GCGGTAAA	0.165
ACGGTTTC	-0.0123
CCCCACCG	0.163
ACCCCTAT	0.324
ACGGTTAC	0.411
TACAAGTA	0.0103
ATCGCTCA	-0.0114
AAGGTAAT	0.322
ACCCTGTA	0.353
AGTGACCC	0.347
GAGTACCA	0.247
GGTCAAGA	0.242
GCGTTACA	0.126
AACAACAC	0.151
CAGGTTTA	-0.0228
TAGGTTCA	0.175
AGCAACCC	0.239
AGTTATTA	0.106
GCTAAAAC	0.0736
AGTGACCG	0.115
GCGTTACC	0.0732
CAATGAGC	-0.126

Sequence	PBM E-score
CGGTGCTC	0.123
ACCCTGCG	0.422
CAATGCAA	0.0301
AATGGTTG	0.254
CCGGTAAC	0.316
GGCATGTA	-0.0887
AAGGTAGT	0.373
ACGTTACT	0.143
TTATATAA	0.331
CACGGTTA	0.372
CAAGTGTC	-0.0245
CGTATCGA	-0.133
ACGGTTAG	0.223
TACCTCTA	0.347
GAGGGTTA	0.45
GGCCCTGA	-0.137
ACGGTTCT	0.0709
ACGTCACT	-0.246
ATGGGGTA	0.326
GTGACGCA	0.0591
ATAAGGTA	0.231
CTAGCTCC	-0.246
ATAACCTA	0.458
AGCGACCG	-0.13
GCCCACCA	-0.217

Sequence	PBM E-score
ACCCCAAA	0.337
AGCTGGCG	-0.283
CTAACCTA	0.327
GAGGTTGC	0.238
GGGTTAAA	0.443
CGTGGTAA	0.0908
CACTACCG	0.129
CCTTAACA	0.116
ATCTCACC	-0.0161
AAGGGTGA	0.293
CATAACCG	0.395
GGAGGGTA	0.346
AACCTTGC	0.305
CTACGTAG	-0.0165
CCTCGACC	-0.056
AGAGTTAA	-0.086
AGATTTGC	-0.0426
CGTGGTCA	0.195
AAGGTACC	0.445
CGGTTGTC	0.279
AGATCGCA	-0.127
GCTTCAGA	-0.167
